Source: PubChem BioAssay
These entries were drawn from the full list.
aSyn 5UTR act: Activators working through SNCA 5'UTR binding (MLPCN) | alpha-synuclein 5'UTR reporter, activators screen | activity score, % (tested at 7.5 µM), hits read low | hit rate 7.1% among 300,000 | AID 1814; in the data active = activity score below about -60%
A number is an active result; 0 = inactive.

SMILES	aSyn 5UTR act
CCOC(=O)C(O)(c1ccc(NC(=O)NC2CCCCC2)cc1)C(F)(F)F (centres undefined)	-83
C[C@H]1CCC[C@@H](O)CCC/C=C/c2cc(O)cc(O)c2C(=O)O1	-170
c1ccc2sc(NC3=NCCN3)nc2c1	-103
Cc1cc(NC(=O)CCl)nn1C	-94
O=C1NC(=O)N(Cc2ccco2)C(=O)/C1=C/C=C/c1ccco1	-288
CC(Cc1ccccc1)/[N+]([O-])=C\c1ccc(C(F)(F)F)cc1 (centres undefined)	-119
CN1C(=O)/C(=C\c2ccc(N3CCCCC3)o2)C(=O)NC1=S	-162
CCCCCCC[n+]1ccc(-c2cc[n+](CCCCCCC)cc2)cc1	0
CCn1c(NN=O)nc2ccccc21	0
CC(=O)OC1CC[C@]2(C#N)[C@H]3CC[C@]4(C)[C@H](C5C=CC(=O)O5)CCC4(O)C3CCC2(O)C1 (some centres undefined)	0
Cc1cc(NC(=O)CCl)no1	-99
CCN(CC)c1ccc(C=C2C(=O)N(C)C(=S)N(C)C2=O)o1	-86
C[C@H]1CCC/C=C/C2C[C@H](O)CC2[C@H](O)/C=C/C(=O)O1 (some centres undefined)	0
CC1Oc2cc3c(-c4c(O)cc(O)c5c(O)c6c(cc45)OC(C)C(C)C6=O)c(O)cc(O)c3c(O)c2C(=O)C1C (centres undefined)	0
CN1C(=O)C(=Cc2ccc(OCC(=O)Nc3ccccc3)cc2)C(=O)N(C)C1=O	-78
CNC(=O)Oc1ccc(-c2cn3cc(C)ccc3n2)cc1	0
CCCCc1nc2ccccc2c(=O)n1-c1ccccc1[N+](=O)[O-]	-73
CC(C)(C)c1ccc(C(=O)C2CCCN(Cc3ccon3)C2)cc1 (centres undefined)	-124
Cc1cc(OCCN2CC2)c2ccccc2n1	-73
O=c1nc(/C=C/c2ccc(Cl)cc2Cl)cc(C(F)(F)F)[nH]1	-64
Nc1ccc2c(c1)oc1ccccc12	-113
Nc1ccccc1C(=O)OCc1ccc([N+](=O)[O-])cc1	-83
Cc1ccc(C[n+]2c(-c3ccc(C)cc3)cc(-c3ccc(C)cc3)cc2-c2ccc(C)cc2)cc1	0
O=C(c1ccccc1)C(CN1CCCC1)c1ccccc1 (centres undefined)	-77
COC(=O)c1ccc(CC(C(=O)c2ccccc2)N(C)C)cc1 (centres undefined)	-154
SMILES	aSyn 5UTR act
Cc1cccc(Cn2cc(C=O)c3ccccc32)c1	0
C=C(C=O)CC1CC(O)[C@]2(C)OC3CC4OC5C[C@]6(C)O[C@]7(C)CCC8OC9C[C@]%10(C)OC%11C(C)=CC(=O)OC%11CC%10OC9C[C@@H](C)C8OC7CC6O[C@]5(C)CC5OC5C4OC3CC2O1 (some centres undefined)	0
CN(C(=O)Oc1ccc(C(C)(C)C)cc1)c1ccccc1	-106
Cc1c(OC(=O)N(C)C)ccc2c1O/C(=C\c1ccco1)C2=O	-134
O=c1c2ccccc2nc(/C=C/c2ccc(O)cc2)n1-c1ccc(O)cc1	-80
COC(=O)C1=C(c2cc3ccccc3o2)C[C@@H]2CC[C@H]1N2C(=O)N1CCCCC1	0
CCC(C)/C=C(C)/C=C/C1=CC2=C(Cl)C(=O)C(C)(OC(C)=O)C(=O)C2=CO1 (centres undefined)	-96
CN(C)C(Cc1ccccc1)C(=O)c1c[nH]c2ccccc12 (centres undefined)	-64
Cc1ccc2nc3c(cc2c1)CC1(C(=O)N(C)C(=O)N(C)C1=O)C1CCCCN31 (centres undefined)	-106
O=C(Nc1ccc(OC(=O)N2CCCCC2)cc1)N1CCOCC1	0
COc1ccc(P2(=O)Nc3ccccc3N2)cc1	-139
CN1C(=O)C(=Cc2ccc(N3CCOCC3)o2)C(=O)N(C)C1=S	-65
CC(C)(C)c1ccc(C(=O)C2CCCN(C3CCC3)C2)cc1 (centres undefined)	-72
Nc1c(C(=O)NCc2ccco2)c2nc3ccccc3nc2n1CCN1CCCCC1	-103
Cc1ccc(-c2nc(N(C)C3CCN(C)CC3)c3ccccc3n2)cc1	-93
COc1ccc(/C=C/C2=CCN(C)CC2)cc1	-79
COc1ccc(-c2cc(=NCCC(=O)O)c3cc(C)ccc3o2)cc1	-121
CC12CC[C@H]3[C@@H](CCC4(O)C[C@H](O)CCC34/C=N/NC(=O)c3ccccc3O)C1(O)CCC2C1=CC(=O)OC1 (some centres undefined)	0
CCN(CC)c1ccc(/C=C2\C(=O)NC(=S)N(C)C2=O)o1	-115
COC1CC(OC2CCC3(C)C(CCC4C3CCC3(C)C(C5=CC(=O)OC5)C(OC(C)=O)CC43O)C2)OC(C)C1OC1OC(COC2OC(CO)C(O)C(O)C2O)C(O)C(O)C1O (centres undefined)	0
C=C1C(=O)O[C@@H]2C[C@@H](C)[C@@H]3C4OC4C(=O)[C@@]3(C)[C@@H](O)[C@H]12 (some centres undefined)	-221
O=C(Nc1ccc(Cl)c(Cl)c1)c1ccco1	-170
C[C@]12CC[C@H]3C(CCC4(O)CC(O)CC[C@]34C=O)C1=CC[C@H]2c1ccc(=O)oc1 (some centres undefined)	0
CC(C)[C@H]1C(=O)O[C@H](C(C)C)C(=O)N(C)[C@@H](C(C)C)C(=O)O[C@H](C(C)C)C(=O)N(C)[C@@H](C(C)C)C(=O)O[C@H](C(C)C)C(=O)N1C	0
Cc1ccc2cc(C=C(C#N)C#N)c(Cl)nc2c1	-79
SMILES	aSyn 5UTR act
O=C(c1cc(-c2ccccc2)on1)N1CCC2(CC1)OCCO2	-113
O=Cc1cn(Cc2cccc([N+](=O)[O-])c2)c2ccccc12	0
Cc1nc2ccccc2c(=O)n1-c1ccc([N+](=O)[O-])cc1	-121
C=CCN1C(=O)NC(=O)/C(=C/C=C/c2ccccc2)C1=O	-69
C/C=C(\C)C(=O)N[C@@H](c1ccccc1)[C@@H](O)C(=O)O[C@H]1C[C@@]2(O)[C@@H](OC(=O)c3ccccc3)C3[C@](C)(C(=O)[C@H](OC(C)=O)C(=C1C)C2(C)C)[C@@H](O)C[C@H]1OC[C@@]31OC(C)=O (some centres undefined)	0
CC(C)[C@]12O[C@H]1[C@@H]1O[C@]13[C@]1(O[C@H]1C[C@H]1C4=C(CC[C@@]13C)C(=O)OC4)[C@@H]2O	0
CCN1/C(=C\C=C\C2=[N+](CC)c3ccccc3C2(C)C)C(C)(C)c2ccccc21	0
O=C1NC(=O)N(Cc2ccccc2)C(=O)/C1=C\C=C\c1ccco1	-222
Cc1ccc(-c2nc(N3CCOCC3)s[n+]2-c2ccccc2)cc1	-233
CNc1ccc2oc(C[C@H]3O[C@@]4(CC[C@H]3C)O[C@H]([C@H](C)C(=O)c3ccc[nH]3)[C@H](C)C[C@H]4C)nc2c1C(=O)O	0
CN1C(=O)/C(=C/c2ccc(N3CCCCCC3)o2)C(=O)NC1=S	-186
Nc1c2c(nc3sc4c(c13)CCCC4)CCCCC2	-170
C[N+]1=C(/C=C/Nc2ccccc2)C(C)(C)c2ccccc21	-93
CC1(C)C[C@H]2C=C(C=O)[C@]3(C=O)C[C@]3(C)[C@H]2C1	0
CC1CCN(CC(=O)c2ccc3c(c2)OCCO3)CC1	-77
CC12CC[C@H]3[C@@H](CCC4(O)C[C@H](O)CCC34/C=N/NC(=O)c3ccccc3[N+](=O)[O-])C1(O)CCC2C1=CC(=O)OC1 (some centres undefined)	0
FC(F)(F)c1ccc(NC2=NCCCS2)cc1	-69
Cc1cc(C(=O)CS(=O)(=O)c2ccc(F)cc2)cc(C)c1OC(=O)N(C)C	-135
CN(C)C(=O)Oc1ccc(-c2cn3cc(C(F)(F)F)ccc3n2)cc1	-86
c1ccc(-c2nc(N3CCOCC3)s[n+]2-c2ccccc2)cc1	-75
Cc1nc2c(=O)n(C)c(=O)nc-2n(C)n1	0
COc1ccc(NC2=NC(C)(C)CS2)cc1	-140
